This is a sample that favours compounds with a hit; in the whole collection about 1.1% have one here.
IP6K1 inh = Primary qHTS assay for small molecule inhibitors of Inositol hexaphosphate kinase 1 (IP6K1) | Inositol hexakisphosphate kinase 1 (Homo sapiens), Q92551 | IP6K1 kinase, ADP-Glo luminescence, 2 h; hits give low values | activity change, % (series mostly up to about 58 µM) | 140,000 tested, 0.81% active | AID 1645851, 2021; in the data active = activity change below about -25%
Target sequence (Q92551 whole entry, looked up): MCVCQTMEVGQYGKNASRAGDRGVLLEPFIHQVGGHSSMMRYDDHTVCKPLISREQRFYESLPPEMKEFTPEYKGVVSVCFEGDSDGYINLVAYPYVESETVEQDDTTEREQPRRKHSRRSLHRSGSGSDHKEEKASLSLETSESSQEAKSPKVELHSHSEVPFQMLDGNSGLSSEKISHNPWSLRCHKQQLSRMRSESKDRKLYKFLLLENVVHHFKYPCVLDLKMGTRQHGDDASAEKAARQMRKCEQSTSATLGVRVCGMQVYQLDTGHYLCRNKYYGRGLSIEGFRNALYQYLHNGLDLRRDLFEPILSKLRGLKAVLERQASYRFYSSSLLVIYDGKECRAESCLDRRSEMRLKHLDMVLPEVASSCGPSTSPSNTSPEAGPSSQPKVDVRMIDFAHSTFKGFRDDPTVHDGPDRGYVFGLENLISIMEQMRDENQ
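ADP-Glo luminescence measures ADP made by human IP6K1 during a 2 h RT reaction with ATP/IP6 (mix at 1.3 mM/130 uM); top library doses 57.5 and 19.1 uM final.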
SNCA expr inhib = Primary qHTS assay for inhibitors of alpha-synuclein gene (SNCA) expression; 140,000 tested, 0.17% active; Potency, µM (top dose mostly 57.2 µM), for the others: at the top dose activity change, negative = inhibition, hits mostly inhibitors; HEK-293 SNCA-luciferase knock-in, luminescence, 24 h;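 note: potency is the fitted concentration of half-maximal effect; plate controls were DMSO cells for no effect and cell-free wells for full effect; nearly all actives have a fitted effect of over 45% in size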
GPT2 inh = Primary qHTS assay for inhibitors of Glutamate pyruvate transaminase 2 (GPT2); Potency, µM (titrated, usually from 57.7 µM), for the others: at the highest dose activity change, negative = inhibition, hits mostly inhibitors; AID 1671188, 2021; 100,000 tested, 0.25% active; Recombinant GPT2, coupled pyruvate oxidase/HRP Amplex Red fluorescence; note: potency is the fitted concentration of half-maximal effect; nearly all actives have a fitted effect of over 60% in size
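Fluorescence read-out: pyruvate from GPT2 turnover coupled to pyruvate oxidase, HRP and Amplex Red (0.2mM ThPP, 0.2U/mL PO and HRP, 50uM Amplex final). Substrates 250uM a-KG, 2mM L-alanine; enzyme 10ng/uL; 30 min RT.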
HEK293 viab = GF-AFC viability counterscreen for inhibitors of alpha-synuclein gene (SNCA) expression; HEK-293-SNCA-luc viability, GF-AFC fluorescence, 24 h; 150,000 tested, 0.12% active; AID 1671193, 2021; Potency, µM (series often up to 57.1 µM), for inactives: at the highest dose activity change, negative = cytotoxicity, actives largely listed as cytotoxic;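 note: potency is the fitted concentration of half-maximal effect; 0% = DMSO-treated cells and -100% = medium-only wells without cells; nearly all actives have a fitted effect of over 30% in size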
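Cytotoxicity counterscreen: after 24 h compound treatment of genome-edited SNCA-luciferase HEK-293 cells, live-cell protease substrate GF-AFC read by fluorescence after 30 min; activity scaled between DMSO (0%) and medium-only (-100%), curves Hill-fitted.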
* marks the source's active call; other numbers are inactive results; ! = a repeat was not active; [ ] = dose if it differs, or a comment. Unless noted, calls come from the whole dose curve; as a rule, active = well fitted curve in the direction sought with a large enough effect; inconclusive = small, poorly fitted or top-dose-only effect, or another doubt; inactive = no such curve, though single readings can be large; an effect the other way counts as inactive or inconclusive. Unless noted, % is set by controls: 0 for no effect and ±100 for the full control effect.

How did CCCNC(=O)NC[C@@H]1C=C(C)[C@H](Cc2nc3ccc(OC)cc3[nH]2)C[C@H]1C(C)C do in these assays?
IP6K1 inh: -2.5; SNCA expr inhib: inconclusive; GPT2 inh: -11.3%[88.5 µM]; HEK293 viab: 28.2µM*

What do the screens show for `COc1cc(C)ccc1OCCn1c(-c2ccc(Cl)cc2)nc2ccccc2c1=O`?
IP6K1 inh: -7.5; SNCA expr inhib: -9.3%; HEK293 viab: -7.9%

How did COc1cccc(-c2nccc3c(=O)cc(N(C)C)oc23)c1 do in these assays?
IP6K1 inh: -12.2; SNCA expr inhib: -3.3%[87.6 µM]; GPT2 inh: 0.4%[88.5 µM]; HEK293 viab: -0.2%[87.6 µM]

Results for COc1ccccc1Nc1c2c(nc3ccc(NC(=O)c4cccc(OC)c4OC)cc13)CCCC2 ?
IP6K1 inh: 6.7; SNCA expr inhib: inconclusive; HEK293 viab: 15.8µM*

How did COCCC1(NC(=O)C(C)c2ccccc2)CCN(S(C)(=O)=O)CC1 (stereo unspecified) do in these assays?
IP6K1 inh: -12.3; SNCA expr inhib: -14.4%; GPT2 inh: inactive; HEK293 viab: 20µM*

How did C#CC1(O)CC[C@H]2[C@@H]3CCC4=CCCC[C@@H]4[C@H]3CC[C@@]21C (stereo partly specified) do in these assays?
IP6K1 inh: 6.8; SNCA expr inhib: -53.3%[25.6 µM]; GPT2 inh: inactive; HEK293 viab: -1.3%[23.9 µM]

What do the screens show for `C/C1=C/CCC2=CC(OC2=O)C(C)(C)/C=C/C1=O` (stereo unspecified)?
IP6K1 inh: 3.8; GPT2 inh: inactive; HEK293 viab: 7.52µM*

Results for COc1ccc(C(=O)N2CCC(C(NC(=O)c3ccccc3C)C(=O)NC(C)C(C)C)CC2)cc1 (stereo unspecified) ?
IP6K1 inh: 9.9; SNCA expr inhib: -22.3%; GPT2 inh: -16.5%; HEK293 viab: 20µM*

Results for CC12C(=O)OC(=O)C1(C)C1CCC2O1 (stereo unspecified) ?
SNCA expr inhib: 3.55µM*; GPT2 inh: inactive; HEK293 viab: inconclusive

Results for c1cnc(N2CC[C@H](c3nnc(-c4ccncc4)o3)C2)nc1 ?
IP6K1 inh: 6.6; SNCA expr inhib: 12.6%[87.6 µM]; GPT2 inh: 4.8%[88.5 µM]; HEK293 viab: -9.1%[87.6 µM]

Results for COc1cccc(C(=O)N2CCn3c(nnc3-c3ccc(NC(C)=O)cc3)C2)c1 ?
IP6K1 inh: -13.6

What do the screens show for `CCC(Sc1nc2nccnc2c(=O)n1Cc1ccccc1Cl)C(=O)NC1CCCCC1` (stereo unspecified)?
IP6K1 inh: 28.9; SNCA expr inhib: 3.55µM*; HEK293 viab: inconclusive

How did c1ccc(-c2noc(-c3ccc(OC4CNC4)cc3)n2)cc1 do in these assays?
IP6K1 inh: 7.6; SNCA expr inhib: 10µM*; GPT2 inh: inactive; HEK293 viab: -0.9%

Results for O=C(NCc1cccc(Cl)c1)c1noc(-c2ccc3c(c2)OCO3)n1 ?
IP6K1 inh: -3.1; SNCA expr inhib: 12.8%; GPT2 inh: inactive; HEK293 viab: 0.1%

Results for Cc1nc(-c2ccc(Cl)cc2)n(CC(=O)Nc2cccc(C(F)(F)F)c2)c(=O)c1CCO ?
IP6K1 inh: -0.3; SNCA expr inhib: inconclusive; GPT2 inh: inactive; HEK293 viab: -24.5%

What do the screens show for `Cc1ccc(S(=O)(=O)c2nc(-c3ccccc3Cl)oc2N2CCCCCC2)cc1`?
IP6K1 inh: 3.7; SNCA expr inhib: inconclusive; HEK293 viab: -17.1%

How did O=c1cc(O)cc(/C=C/c2ccc(O)c(O)c2)o1 do in these assays?
SNCA expr inhib: -14.6%; GPT2 inh: 6.31µM*; HEK293 viab: -6.5%

How did COc1ccc(CNC(=O)C2CN(C)C(=O)N2)cc1 (stereo unspecified) do in these assays?
IP6K1 inh: -12.1; SNCA expr inhib: 5.3%[87.6 µM]; GPT2 inh: inactive; HEK293 viab: -1.4%[12.5 µM]

How did O=C(NC1CCCCCC1)c1cn2cc(-c3ccc(C(F)(F)F)cc3)sc2n1 do in these assays?
IP6K1 inh: 0.5; SNCA expr inhib: -22.7%; GPT2 inh: inactive; HEK293 viab: -2.2%

How did CCn1c(=O)c2c(cc(C)n2C)n(CC(=O)Nc2c(C)cccc2C)c1=O do in these assays?
IP6K1 inh: 35.5; SNCA expr inhib: inconclusive; GPT2 inh: inactive; HEK293 viab: 28.2µM*

Results for CCNc1cc(N2CCC(CCC(=O)Nc3cccc(OC)c3)CC2)ncn1 ?
IP6K1 inh: 10.2; SNCA expr inhib: 7.94µM*; GPT2 inh: 3.3%; HEK293 viab: 0.4%

How did CC1=C[C@@H](CNC(=O)C2CCCCC2)[C@H](C(C)C)C[C@H]1CC(=O)N1CCN(c2ccccn2)CC1 do in these assays?
IP6K1 inh: 16.1; SNCA expr inhib: inconclusive; GPT2 inh: -4.7%; HEK293 viab: 28.2µM*

How did COc1ccc(C)cc1NC(=O)c1cc(S(=O)(=O)N2CCN(c3cccc(C)c3C)CC2)ccc1F do in these assays?
IP6K1 inh: 22.8; SNCA expr inhib: 19.8%; HEK293 viab: 3.5%

How did NC(=O)C1CCCc2c1[nH]c1ccc(Cl)cc21 (stereo unspecified) do in these assays?
SNCA expr inhib: 8.57µM*; GPT2 inh: -21.2%; HEK293 viab: inconclusive

How did CCC1CN(Cc2nc(CCOC)no2)CCC(=O)N1Cc1ccccc1 (stereo unspecified) do in these assays?
IP6K1 inh: -9.3; SNCA expr inhib: -23.4%; GPT2 inh: 1.7%; HEK293 viab: 7.2%

Results for O=C(Nc1cn[nH]c1-c1nc2ccc(CN3CCOCC3)cc2[nH]1)NC1CC1 ?
IP6K1 inh: -1.8; SNCA expr inhib: 24.1µM*; GPT2 inh: -3.8%; HEK293 viab: inconclusive

Results for CN1Cc2sccc2C(c2ccc(O)c(O)c2)C1 (stereo unspecified) ?
SNCA expr inhib: 14.5%; GPT2 inh: 3.98µM*; HEK293 viab: -18.2%

What do the screens show for `CCNc1cc(N2CCC(CCC(=O)O)CC2)ncn1`?
IP6K1 inh: 0.1; SNCA expr inhib: 1.26µM*; GPT2 inh: inactive; HEK293 viab: 10.6%

How did COc1cc(-n2cnc3cc(-c4ccc(Cl)cc4)sc3c2=O)ccc1OCCN1CCCC1 do in these assays?
IP6K1 inh: 19.1; GPT2 inh: inactive; HEK293 viab: 11.9µM*

Results for COc1cccc(CNC(=O)c2nc3sccn3c2-c2ccccc2)c1 ?
IP6K1 inh: -7.6; SNCA expr inhib: 6.9%; GPT2 inh: inactive; HEK293 viab: 1.0%

How did COc1ccc(-c2coc3cc(O)cc(O)c3c2=O)cc1 do in these assays?
SNCA expr inhib: inconclusive; GPT2 inh: inactive; HEK293 viab: -11.2%

Results for Cc1nn2c(c1-c1ccccc1Oc1ccccc1)N(Cc1ccc(C(=O)O)s1)CCC2 ?
IP6K1 inh: 7.6; SNCA expr inhib: 12.6µM*; GPT2 inh: inactive; HEK293 viab: inconclusive

How did CC1=CC(=O)c2ccccc2C1=O do in these assays?
IP6K1 inh: 11.7; SNCA expr inhib: -9.6%; GPT2 inh: inconclusive; HEK293 viab: 0.2%

How did O=C(c1cc2c(s1)CN(C1CCCC1)C2)N1CCCCCC1 do in these assays?
IP6K1 inh: -4.3; SNCA expr inhib: 49.1%; GPT2 inh: inactive; HEK293 viab: 1.8%

What do the screens show for `C[C@@H]1C[C@H]2O[C@@H]2/C=C\C=C\C(=O)Cc2c(Cl)c(O)cc(O)c2C(=O)O1`?
IP6K1 inh: -26.6*; GPT2 inh: 3.8%[17.1 µM]; HEK293 viab: -11.0%[12.5 µM]
